# Reference: PubChem BioAssay (EPA / NIEHS)
# Results filed as inconclusive are left out. Activity calls are given as the source filed them. How the source made its calls, unless noted: active means hit-call score of the fitted dose curve at least 0.9, where 1 is the maximum; inactive means score below 0.9.
# Tests used:
# [1] = CCTE_Harrill_HTTr_Viability_MCF7: CCTE's 6-hour Cell Viability Assessment for the High-Throughput Transcriptomics (HTTr) Platform, in MCF-7 cells cultured in DMEM + 10% fetal bovine serum, Harrill Lab (AID 2284010)
# Method in brief: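 Eight-point concentration series, six-hour exposure. Propidium iodide exclusion imaged to assess membrane integrity as a cytotoxicity readout; bidirectional fitting was done with DMSO as negative control and activity baseline.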
# [2] = CCTE_Harrill_HTTr_Apoptosis_MCF7: CCTE's 6-hour Apoptosis Assessment for the High-Throughput Transcriptomics (HTTr) Platform, in MCF-7 cells cultured in DMEM + 10% fetal bovine serum, Harrill Lab (AID 2284011)
# Method in brief: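 MCF-7 cells in DMEM + 10% fetal bovine serum were exposed to chemicals for 6 hours over an eight-point dilution series. Caspase-3/7 activation was imaged by high content imaging with CellEvent Caspase 3/7 Green; bidirectional fitting used DMSO as baseline.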
# [3] = CCTE_Harrill_HTTr_CellCount_MCF7: CCTE's Cell Proliferation Assessment for the High-Throughput Transcriptomics (HTTr) Platform, Harrill Lab (AID 2284012; active means hit-call score of the fitted dose curve at least 0.9, where 1 is the maximum;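 further: count of Hoechst-stained nuclei per well by high-content imaging in MCF-7 cells; cells exposed to compound for six hours; intended direction is loss of nuclei count meaning fewer cells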)
# Method in brief: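 For this full-screen endpoint, MCF-7 cultures received eight compound dilutions for six hours. Well nuclei counts from Hoechst imaging were analyzed relative to DMSO.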
SMILES,outcome [1],outcome [2],outcome [3],AC50 [1]
Cc1ccc(O)c(C(C)(C)C)c1,inactive,inactive,inactive,
CC(C)[C@H]1CC[C@@H](C)CC1=O,inactive,,inactive,
CCCCCCCCCC=O,inactive,inactive,inactive,
CCCCCC(CO)CCC (configuration not stated),inactive,,inactive,
CCC(C)CCCC(C)(C)O (configuration not stated),inactive,inactive,inactive,
Cc1c(N(C)C)c(=O)n(-c2ccccc2)n1C,inactive,,inactive,
O=C1C(c2[nH]c3ccc(S(=O)(=O)O)cc3c2O)=Nc2ccc(S(=O)(=O)O)cc21,inactive,,inactive,
O=C(O)Cc1cccc2ccccc12,inactive,,inactive,
CC(=O)/C=C/C1=C(C)CCCC1(C)C,inactive,inactive,inactive,
COc1ccc(O)cc1,inactive,,inactive,
CC1CC(OC(=O)c2ccccc2O)CC(C)(C)C1 (configuration not stated),inactive,inactive,inactive,
NCCCCCCN,inactive,,inactive,
CN1[C@@H]2CC(OC(=O)[C@H](CO)c3ccccc3)C[C@H]1[C@@H]1O[C@@H]12 (some centres not stated),inactive,inactive,inactive,
O=[N+]([O-])c1cc(C(F)(F)F)ccc1Cl,inactive,inactive,inactive,
NC(=O)NC1NC(=O)NC1=O (configuration not stated),inactive,inactive,inactive,
CC(c1cc2ccccc2s1)N(O)C(N)=O (configuration not stated),inactive,,inactive,
Clc1ccc(Cl)c(Cl)c1Cl,inactive,inactive,inactive,
CCN(CC)c1ccc2c(-c3ccccc3C(=O)O)c3ccc(=[N+](CC)CC)cc-3oc2c1,,inactive,inactive,394 nM (active)
C=CCOc1nc(OCC=C)nc(OCC=C)n1,inactive,inactive,inactive,
CC1=CCC(O)(C(C)C)CC1 (configuration not stated),inactive,inactive,inactive,
CC(C)=CCCC(C)=CCCC(C)=CCO,inactive,,inactive,
Cc1c(Cl)c(=O)oc2cc(O)ccc12,inactive,inactive,inactive,
